Measurements from the supplement of paper PMC7726561.
The full ranking holds about 1,100 sequences; the median of “thermal melting temperature (Tm) of peptide-HLA complex” is about 58, and the lowest 2% start at about 42. Shown is part of a subset that was picked to be rich in the lowest values.

B1: unnamed (peptide)
chain: SLLDGVVEKL
B2: unnamed (peptide)
chain: TLFPVRLLV
B3: unnamed (peptide)
chain: GLIDGRLTI
B4: unnamed (peptide)
chain: FLLEQEKTQAL
B5: unnamed (peptide)
chain: LMGPVVHEV
B6: unnamed (peptide)
chain: QLQGYLRSV
B7: unnamed (peptide)
chain: GMDRYLIYV
B8: unnamed (peptide)
chain: YIYDKDMEII
B9: unnamed (peptide)
chain: QLLETLNQL
B10: unnamed (peptide)
chain: QLTNVILHL
B11: unnamed (peptide)
chain: SILSEVQQA
B12: unnamed (peptide)
chain: RLYQGINQL
B13: unnamed (peptide)
chain: FLPDPSALQNL
B14: unnamed (peptide)
chain: TLIDLPGITRV
B15: unnamed (peptide)
chain: LLAILPEAARA
B16: unnamed (peptide)
chain: ALLSGLREA
B17: unnamed (peptide)
chain: KLDQVIIHV
B18: unnamed (peptide)
chain: KVLEVTEEFGV
B19: unnamed (peptide)
chain: ILLEHGADPNL
B20: unnamed (peptide)
chain: VLDEEIAKA
B21: unnamed (peptide)
chain: SLQEEIAKL
B22: unnamed (peptide)
chain: SLLENIAKA
B23: unnamed (peptide)
chain: SLMDPNKFLLL
B24: unnamed (peptide)
chain: VLQGKLAEV
B25: unnamed (peptide)
chain: HLAIKLEQV
B26: unnamed (peptide)
chain: KIIEYSVYL
B27: unnamed (peptide)
chain: ALAPAPPQV
B28: unnamed (peptide)
chain: GLSTEGIYRV
B29: unnamed (peptide)
chain: ILDAGGHNVTI
B30: unnamed (peptide)
chain: KVIDYVPGI
B31: unnamed (peptide)
chain: NLFNRYPAL
B32: unnamed (peptide)
chain: FLMDFIHQV
B33: unnamed (peptide)
chain: FLMKNSDLYGA
B34: unnamed (peptide)
chain: ALLDRIVSV
B35: unnamed (peptide)
chain: NIIPYITNV
B36: unnamed (peptide)
chain: SLLPEGPPAI
B37: unnamed (peptide)
chain: LLAEDDELHL
B38: unnamed (peptide)
chain: FLDHIIASV
B39: unnamed (peptide)
chain: ALAPGVRAV
B40: unnamed (peptide)
chain: YLPEDFIRVG
B41: unnamed (peptide)
chain: LLQEVEHQL
B42: unnamed (peptide)
chain: ALFPGDVDRL
B43: unnamed (peptide)
chain: WLIEDGKVVTV
B44: unnamed (peptide)
chain: AMNISVPQV
B45: unnamed (peptide)
chain: FLAELPGSLSL
B46: unnamed (peptide)
chain: ILEEKGLSQV
B47: unnamed (peptide)
chain: LLSDVRFVL
B48: unnamed (peptide)
chain: LLRDGIELV
B49: unnamed (peptide)
chain: AMSNLVPPVEL
B50: unnamed (peptide)
chain: RLGEAEGLMKV
B51: unnamed (peptide)
chain: FILDFYEKV
B52: unnamed (peptide)
chain: KIFEMGPVFTL
B53: unnamed (peptide)
chain: ALLDGRLQV
B54: unnamed (peptide)
chain: FILPHISTA
B55: unnamed (peptide)
chain: LADETLLKV
B56: unnamed (peptide)
chain: GLDPNKPPEL
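Further: lysates heated 10 min at 37–73 °C, complexes pulled down with pan-HLA I antibody, peptide signal by DIA-MS relative to 37 °C, Tm where half the complex is unfolded.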

The sequences below were run against HLA-A*02:01 (assay: thermal melting temperature (Tm) of peptide-HLA complex; higher = more thermostable pHLA complex). Conditions: C1R-A*02:01.
For B1, the thermal melting temperature was 55.5 °C. With B2 the thermal melting temperature was 55.8 °C. B3 was tested, and the thermal melting temperature was 54 °C. With B4 the thermal melting temperature was 59 °C. B5 showed a thermal melting temperature of 46.4 °C. B6 showed a thermal melting temperature of 57.7 °C. B7 was tested, and the thermal melting temperature was 60.9 °C. In the case of B8, the thermal melting temperature is reported as 57.2 °C. B9 was tested, and the thermal melting temperature was 41.4 °C. Sequence B10 has a thermal melting temperature of 58.7 °C. Sequence B11 has a thermal melting temperature of 53.3 °C. Sequence B12 has a thermal melting temperature of 55.9 °C. In the case of B13, the thermal melting temperature is reported as 55 °C. With B14 the thermal melting temperature was 56.9 °C. B15 showed a thermal melting temperature of 60 °C. B16 was tested, and the thermal melting temperature was 62.6 °C. With B17 the thermal melting temperature was 60.5 °C. B18 gave a thermal melting temperature of 62.6 °C. Work on B19 yielded a thermal melting temperature of 51.4 °C. Work on B20 yielded a thermal melting temperature of 40.7 °C. Work on B21 yielded a thermal melting temperature of 53.4 °C. Sequence B22 has a thermal melting temperature of 60.6 °C. Sequence B23 has a thermal melting temperature of 55.1 °C. B24 showed a thermal melting temperature of 53.5 °C. In the case of B25, the thermal melting temperature is reported as 59.5 °C. Sequence B26 has a thermal melting temperature of 59.5 °C. B27 gave a thermal melting temperature of 62.1 °C. B28 gave a thermal melting temperature of 60.9 °C. For B29, the thermal melting temperature was 54.5 °C. B30 showed a thermal melting temperature of 58.8 °C. Sequence B31 has a thermal melting temperature of 58.4 °C. B32 showed a thermal melting temperature of 62.2 °C. B33 gave a thermal melting temperature of 58.4 °C. With B34 the thermal melting temperature was 64.2 °C. B35 gave a thermal melting temperature of 51.4 °C. B36 gave a thermal melting temperature of 57.8 °C. With B37 the thermal melting temperature was 44.2 °C. B38 was tested, and the thermal melting temperature was 61.4 °C. For B39, the thermal melting temperature was 60.2 °C. B40 showed a thermal melting temperature of 46.8 °C. With B41 the thermal melting temperature was 57.8 °C. For B42, the thermal melting temperature was 54.3 °C. B43 showed a thermal melting temperature of 58.3 °C. With B44 the thermal melting temperature was 58.1 °C. With B45 the thermal melting temperature was 49.3 °C. B46 was tested, and the thermal melting temperature was 59.1 °C. B47 showed a thermal melting temperature of 54.8 °C. B48 was tested, and the thermal melting temperature was 57.8 °C. For B49, the thermal melting temperature was 53.7 °C. For B50, the thermal melting temperature was 56.4 °C. With B51 the thermal melting temperature was 41.8 °C. For B52, the thermal melting temperature was 52.7 °C. Sequence B53 has a thermal melting temperature of 60.7 °C. B54 was tested, and the thermal melting temperature was 55.7 °C. Work on B55 yielded a thermal melting temperature of 55.2 °C. B56 was tested, and the thermal melting temperature was 61 °C.
